Results taken from PubChem BioAssay.
The source made the active and inactive calls.

What was measured:
[1] = small molecules captured by biotinylated probe aFSTL3 – biochemical, small-molecule microarray, fluorescence 635/667, stem cell growth factor project, primary screen (AID 1064); details: higher = more signal;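 note: measures binding of the biotinylated anti-FSTL3 antibody to printed compounds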
[2] = binders from COS7 lysate, DM2A8 probe, primary screen, torsin A project, cell lysate, small-molecule microarray, fluorescence 635/667 (AID 1065); details: higher = more signal, COS7 lysate expressing mutant human TOR1A
[3] = small molecules captured by biotinylated probe aFGF2 – biochemical, small-molecule microarray, fluorescence 635/667, stem cell growth factor project, primary screen (AID 1067); details: higher = more signal;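 note: measures binding of biotinylated aFGF2 protein to printed compounds on slides; z-score merges feature fluorescence and signal-to-noise across triplicate slides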
[4] = small molecules captured by biotinylated probe aFGF10 – biochemical, small-molecule microarray, fluorescence 635/667, stem cell growth factor project, primary screen (AID 1071); details: higher = more signal;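 note: score merges 667 nm spot intensity and signal to noise from triplicate slides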
[5] = target: Neurogenic locus notch homolog protein 2 (Homo sapiens) (UniProt Q04721); assay: small molecules binding Notch2 protein – biochemical, small-molecule microarray, 635 nm fluorescence, stem cell growth factors, primary screen (AID 1073); details: higher = more signal
[6] = target: Pro-neuregulin-1, membrane-bound isoform (Homo sapiens) (UniProt Q02297); assay: small molecules binding neuregulin-1 protein – biochemical, small-molecule microarray, fluorescence 635/667, psychiatric disease protein project, primary screen (AID 1075); details: NRG1 binding, 635 nm fluorescence, higher = more signal;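 note: score combines 667 nm spot fluorescence with signal to noise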
[7] = system: Neuregulin-1 EGF-like domain; assay: small molecules binding NRG1 EGF domain – biochemical, small-molecule microarray, 635 nm fluorescence, primary screen (AID 1081); details: higher = more signal;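 note: binding of the protein to compounds printed on small-molecule microarray slides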
[8] = FRG1 expression reporter modulators in myotubes – cell-based, C2C12 myotubes, firefly/Renilla luciferase, luminescence, FRG1 inhibition for FSHD, primary screen (AID 1084); details: FRG1 promoter luciferase, higher = more signal, called active from +8 up or from −8 down
[9] = small molecules captured by biotinylated probe aFST – biochemical, small-molecule microarray, fluorescence 635/667, stem cell growth factor project, primary screen (AID 1086); details: higher = more signal;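 note: score merges 667 nm fluorescence with signal-to-noise of each printed compound spot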
[10] = binders of probe aHhip on microarray, primary screen, stem cell growth factor project, biochemical, small-molecule microarray, fluorescence 635/667 (AID 1087); details: higher = more signal;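 note: score merges spot fluorescence at 667nm with spot signal to noise ratio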

Sequence of Neurogenic locus notch homolog protein 2 (Homo sapiens) (Q04721 whole entry, looked up, canonical isoform): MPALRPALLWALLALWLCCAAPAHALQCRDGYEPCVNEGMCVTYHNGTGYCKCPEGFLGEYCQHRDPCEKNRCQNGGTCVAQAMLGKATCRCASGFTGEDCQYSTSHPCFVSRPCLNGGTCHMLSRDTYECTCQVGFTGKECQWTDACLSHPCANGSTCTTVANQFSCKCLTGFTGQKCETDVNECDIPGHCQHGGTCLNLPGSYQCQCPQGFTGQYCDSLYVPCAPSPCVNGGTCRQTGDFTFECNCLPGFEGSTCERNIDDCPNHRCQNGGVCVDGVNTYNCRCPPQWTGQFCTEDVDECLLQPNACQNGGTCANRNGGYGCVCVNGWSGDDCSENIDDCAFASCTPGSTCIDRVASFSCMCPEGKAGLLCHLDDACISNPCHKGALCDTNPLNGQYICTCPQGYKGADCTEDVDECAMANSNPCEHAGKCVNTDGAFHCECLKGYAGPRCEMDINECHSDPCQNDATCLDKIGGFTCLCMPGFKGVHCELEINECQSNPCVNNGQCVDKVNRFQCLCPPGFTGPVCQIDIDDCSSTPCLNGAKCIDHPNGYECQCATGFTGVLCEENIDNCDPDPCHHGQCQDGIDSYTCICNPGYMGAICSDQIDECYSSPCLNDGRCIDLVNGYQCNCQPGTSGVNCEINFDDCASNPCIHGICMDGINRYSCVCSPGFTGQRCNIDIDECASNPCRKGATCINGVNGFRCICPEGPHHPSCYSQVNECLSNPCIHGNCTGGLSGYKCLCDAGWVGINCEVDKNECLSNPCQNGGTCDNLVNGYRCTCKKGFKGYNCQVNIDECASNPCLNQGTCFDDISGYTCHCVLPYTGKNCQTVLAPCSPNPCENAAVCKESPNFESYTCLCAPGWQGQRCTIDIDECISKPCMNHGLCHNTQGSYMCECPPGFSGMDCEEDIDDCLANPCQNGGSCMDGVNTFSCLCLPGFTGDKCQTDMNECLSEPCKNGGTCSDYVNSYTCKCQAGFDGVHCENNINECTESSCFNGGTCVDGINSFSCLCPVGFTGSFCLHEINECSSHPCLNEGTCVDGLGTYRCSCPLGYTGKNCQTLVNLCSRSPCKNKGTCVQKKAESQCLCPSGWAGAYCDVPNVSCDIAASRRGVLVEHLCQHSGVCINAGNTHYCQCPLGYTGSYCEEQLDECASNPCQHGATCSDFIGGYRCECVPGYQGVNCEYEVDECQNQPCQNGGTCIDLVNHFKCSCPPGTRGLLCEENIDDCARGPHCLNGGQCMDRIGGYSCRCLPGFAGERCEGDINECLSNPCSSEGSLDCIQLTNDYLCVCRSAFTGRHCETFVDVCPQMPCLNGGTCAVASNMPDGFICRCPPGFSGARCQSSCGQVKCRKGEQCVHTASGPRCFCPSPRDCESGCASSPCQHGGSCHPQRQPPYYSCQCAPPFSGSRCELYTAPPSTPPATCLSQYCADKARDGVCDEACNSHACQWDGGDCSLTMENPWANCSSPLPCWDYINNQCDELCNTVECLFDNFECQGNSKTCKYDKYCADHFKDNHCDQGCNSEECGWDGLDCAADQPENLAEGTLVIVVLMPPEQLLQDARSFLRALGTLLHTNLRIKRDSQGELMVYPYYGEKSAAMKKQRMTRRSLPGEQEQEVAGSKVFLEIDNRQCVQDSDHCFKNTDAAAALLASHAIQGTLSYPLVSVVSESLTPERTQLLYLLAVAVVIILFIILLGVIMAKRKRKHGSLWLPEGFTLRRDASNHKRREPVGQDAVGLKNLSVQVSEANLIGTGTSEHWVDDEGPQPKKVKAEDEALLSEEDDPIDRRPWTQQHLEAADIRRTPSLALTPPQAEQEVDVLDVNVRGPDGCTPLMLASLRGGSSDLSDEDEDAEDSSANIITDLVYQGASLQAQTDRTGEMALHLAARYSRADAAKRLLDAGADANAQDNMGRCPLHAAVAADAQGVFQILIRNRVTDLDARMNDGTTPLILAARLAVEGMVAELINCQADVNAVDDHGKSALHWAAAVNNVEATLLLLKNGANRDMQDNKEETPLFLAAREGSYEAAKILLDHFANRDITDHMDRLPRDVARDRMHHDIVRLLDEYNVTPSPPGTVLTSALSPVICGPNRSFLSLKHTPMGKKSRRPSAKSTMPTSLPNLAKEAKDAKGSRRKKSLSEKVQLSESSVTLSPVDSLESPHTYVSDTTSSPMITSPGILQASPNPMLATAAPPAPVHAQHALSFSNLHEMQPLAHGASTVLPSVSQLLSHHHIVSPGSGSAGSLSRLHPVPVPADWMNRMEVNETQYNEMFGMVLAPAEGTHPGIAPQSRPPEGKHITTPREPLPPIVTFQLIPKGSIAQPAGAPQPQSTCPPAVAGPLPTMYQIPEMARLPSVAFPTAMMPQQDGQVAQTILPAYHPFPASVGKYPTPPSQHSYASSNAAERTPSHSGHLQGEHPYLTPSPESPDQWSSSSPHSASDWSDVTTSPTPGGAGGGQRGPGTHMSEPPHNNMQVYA
Sequence of Pro-neuregulin-1, membrane-bound isoform (Homo sapiens) (Q02297 whole entry, looked up, the tested form may be a part, canonical isoform): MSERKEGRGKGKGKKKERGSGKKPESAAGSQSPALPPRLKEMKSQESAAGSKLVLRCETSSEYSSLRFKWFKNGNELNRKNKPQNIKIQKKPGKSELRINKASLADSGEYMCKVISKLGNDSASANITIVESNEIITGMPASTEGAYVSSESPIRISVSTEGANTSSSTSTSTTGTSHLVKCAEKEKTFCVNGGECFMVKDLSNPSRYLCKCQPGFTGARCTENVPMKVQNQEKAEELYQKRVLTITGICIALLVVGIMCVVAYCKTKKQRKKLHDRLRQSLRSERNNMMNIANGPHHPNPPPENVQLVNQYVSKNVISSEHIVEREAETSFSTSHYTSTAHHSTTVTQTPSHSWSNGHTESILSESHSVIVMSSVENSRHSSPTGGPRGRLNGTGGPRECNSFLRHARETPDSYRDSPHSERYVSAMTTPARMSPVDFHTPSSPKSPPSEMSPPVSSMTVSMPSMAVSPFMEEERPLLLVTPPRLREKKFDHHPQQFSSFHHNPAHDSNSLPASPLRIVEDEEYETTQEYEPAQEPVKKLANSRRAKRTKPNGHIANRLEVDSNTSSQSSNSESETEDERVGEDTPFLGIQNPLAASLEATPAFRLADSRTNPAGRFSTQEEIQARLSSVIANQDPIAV

| Structure (SMILES) | composite z-score [1] | composite z-score [2] | composite z-score [3] | composite z-score [4] | composite z-score [5] | composite z-score [6] | composite z-score [7] | z-score [8] | composite z-score [9] | composite z-score [10] |
| --- | --- | --- | --- | --- | --- | --- | --- | --- | --- | --- |
| CC(C)C(=C=CC[C@@H](O)c1ccc(OCCO)cc1)C[C@@H](O)COCc1ccccc1 | -0.342 | 0.3 | -0.085 | -0.376 | -0.0534 | -0.849 | 0.449 | -1.74 (inactive) | -0.0716 | -0.0994 |
| C=CCOC(=O)[C@H]1[C@@H]2C(=O)O[C@@H](c3ccccc3)[C@@H](c3ccccc3)N2[C@@H](c2ccc(OCCOC(=O)[C@@H]3C[C@@H]4C(=O)N[C@@H](CCCCNC(C)=O)C(=O)N4[C@@H]3c3ccc(O)cc3)cc2)[C@]12C(=O)Nc1ccccc12 | -0.475 | 0.973 | -0.0512 | 0.483 | 0.795 | 1.26 | 1.32 | 0.159 (inactive) | -0.0579 | 0.0176 |
| COc1ccc([C@H]2OC[C@@H]3C[C@@H](Cc4ccccc4)C(=O)N32)cc1 | -0.446 | 0.466 | 0.0216 | 0.526 | 0.426 | -0.103 | 1.11 | -3.02 (inactive) | 0.357 | 0.115 |
| COCCOC(=O)N1C(=O)[C@@]2(c3cc(C#Cc4ccc(OC)cc4)ccc31)[C@H](c1ccc(OCCO)cc1)N1[C@H](c3ccccc3)[C@H](c3ccccc3)OC(=O)[C@H]1[C@@H]2C(=O)N1CCN(c2ncccn2)CC1 | -0.144 | 0.316 | -0.0113 | 0.397 | 0.926 | -0.318 | 1.13 | 0.598 (inactive) | 0.736 | 0.0176 |
| CC(C)[Si]1(C(C)C)O[C@@H](c2ccccc2)c2cc(-c3ccc(-c4ccc(Cl)c(Cl)c4)o3)nc(-c3ccccc3)c21 | -0.104 | 0.291 | -0.0953 | -0.0933 | -0.0802 | 0.398 | -0.39 | 0.97 (inactive) | 0.0481 | -0.0645 |
| CC[C@@H]1C=C(C(=O)O)[C@H](c2ccc(Br)cc2)N1S(=O)(=O)c1ccc(C)cc1 | 0.191 | 0.0963 | 0.0746 | 0.638 | 1.26 | 1.93 | 0.503 | -1.18 (inactive) | 0.614 | 0.141 |
| COCCOC(=O)N1C(=O)[C@@]2(c3cc(C#CCCO)ccc31)[C@H](C(N)=O)[C@H]1C(=O)O[C@H](c3ccccc3)[C@H](c3ccccc3)N1[C@@H]2c1ccc(O)cc1 | -0.025 | -0.283 | -0.0145 | 0.413 | -0.242 | 0.298 | 0.171 | 0.663 (inactive) | -0.0464 | -0.202 |
| C=CCN1C(=O)[C@]2(O[C@H](CCn3cc([C@H](O)c4ccccc4)nn3)[C@@H]([Si](C)(C)c3ccc(OC)cc3)[C@@H]2C)c2cc(N3CCC3=O)ccc21 | -0.0453 | 0.334 | 0.0087 | 0.679 | -0.255 | 1.9 | 1.14 | -1.43 (inactive) | -0.282 | 0.0505 |
| COc1cc2c(cc1OC)CN(C(=O)[C@@H]1[C@H]3C(=O)O[C@H](c4ccccc4)[C@H](c4ccccc4)N3[C@H](c3ccccc3OCCO)[C@@]13C(=O)Nc1ccc(C#CCCO)cc13)CC2 | 0.718 | 0.531 | -0.152 | 0.671 | 0.626 | 0.86 | 1.23 | 0.876 (inactive) | 1.25 | 0.0458 |
| CCCC#C[Si](O[C@H](CC)c1cn(Cc2cccc(Cl)c2)nn1)(C(C)C)C(C)C | -0.468 | -0.139 | -0.0865 | 0.85 | 0.831 | -0.0184 | 1.15 | 0.414 (inactive) | 0.0751 | -0.137 |
| N#Cc1ccc(NN2C(C(O)C(c3ccccc3)c3ccccc3)C=CC3C(=O)N(c4ccccc4)C(=O)C32)cc1 (stereo not given) | 0.223 | 0.135 | -0.0462 | 0.952 | 1.65 | 1.77 | 1.15 | -0.621 (inactive) | 1.93 | 0.0585 |
| CN1C=C(C(=O)OCCS(C)(=O)=O)C(C(=O)OCCS(C)(=O)=O)=CC(c2ccc(CO)cc2)=CC1C1CC1 (stereo not given) | -0.0965 | 0.528 | -0.0824 | 0.0351 | -0.0701 | 1 | 1.27 | 0.849 (inactive) | -0.0993 | -0.0994 |
| CC1(C)[C@@H]2CC(C(O)C3C=CC4C(=O)N(Cc5ccccc5)C(=O)C4N3n3cnnc3)=C[C@H]1C2 (stereo not given in full) | -0.0224 | 0.839 | 0.0119 | 0.959 | 1.33 | 1.56 | 1.39 | 0.349 (inactive) | 1.06 | 0.0053 |
| COC(=O)[C@H](Cc1ccccc1)N[C@@H](/C=C/C1CC1)[C@H](O)Cc1ccccc1 | 0.115 | -0.355 | 0.0748 | 0.699 | -1.08 | -0.292 | 0.583 | -2.66 (inactive) | -0.575 | -0.409 |
| COCCOC(=O)N1C(=O)[C@@]2(c3cc(C#CCC(C(=O)OC)C(=O)OC)ccc31)[C@H](c1ccccc1OCCO)N1[C@H](c3ccccc3)[C@H](c3ccccc3)OC(=O)[C@H]1[C@@H]2C(=O)NC[C@H](O)c1ccccc1 | -0.0494 | 0.114 | -0.117 | 0.791 | 0.961 | 1.27 | 1.15 | -0.923 (inactive) | 0.357 | 0.152 |
| C=CCC(OC(C)=O)[C@@H]1[C@@H](N(Cc2ccc(-c3ccccc3)cc2)C(=O)c2ccc(-c3ccccc3)cc2)c2cc(OCCCO)ccc2N1C(=O)Cc1ccc2ccccc2c1 (stereo not given in full) | -0.519 | 0.574 | -0.117 | 0.0381 | 0.186 | 0.0278 | -0.6 | 0.187 (inactive) | 0.2 | -0.0631 |
| O=C(c1ccccc1)N1C(=O)[C@]2(COC(c3ccc(OCCCO)cc3)=N2)Cc2ccccc21 | 0.303 | 0.863 | 0.11 | 0.879 | 0.839 | 1.72 | 1.34 | 1.23 (inactive) | 0.647 | -0.266 |
| CCCCCCc1nc(-c2ccc(OC)nc2)cc2c1[Si](C(C)C)(C(C)C)O[C@H]2c1ccccc1 | -0.16 | -0.0924 | 0.0131 | 0.0809 | 0.144 | -0.384 | -0.821 | -0.566 (inactive) | -0.546 | -0.146 |
| COCCCNC(=O)[C@@]1(C)c2ccccc2C(=O)N(C(C)C)[C@H]1c1ccc(CO)cc1 | -0.427 | 0.512 | -0.0996 | -0.0442 | 0.552 | 0.302 | 1.48 | 0.214 (inactive) | 0.114 | 0.0201 |
| Cc1ccccc1C(O)C1C=CC2C(=O)N(c3ccccc3)C(=O)C2N1Nc1ccc(C(C)C)cc1 (stereo not given) | -0.0476 | -0.0455 | 0.0536 | 0.82 | 1.5 | 1.27 | 0.592 | -0.729 (inactive) | 1.41 | 0.142 |
| CCCC[C@@H]1C[C@H]1[C@@H](NC(=O)C(C)(C)C)c1ccc(C(F)(F)F)cc1 | 1.54 | 0.466 | -0.0785 | -0.38 | -1.36 | 0.669 | 0.55 | -0.571 (inactive) | -0.347 | 0.235 |
| CCOC(=O)C1=CC[C@@H](c2ccccc2)N(S(=O)(=O)c2ccc(C)cc2)[C@H]1c1ccccc1C | 0.158 | -0.0515 | -0.0895 | 0.49 | 1.47 | 0.393 | 0.714 | -3.47 (inactive) | 0.789 | 0.115 |
| CCCC=C(CCC)[C@@H](NC(=O)c1cccs1)c1ccc(C(F)(F)F)cc1 | 0.251 | 0.654 | -0.0515 | 0.383 | 1.43 | 0.393 | 0.729 | 2.26 (inactive) | 1.46 | -0.132 |
| COC(=O)[C@@]1(Cc2ccccc2)N=C(c2ccc(OCCCO)cc2)O[C@H]1c1ccccc1 | 0.348 | 0.0099 | 0.0243 | 0.531 | -0.165 | 1.5 | 0.939 | -2.3 (inactive) | -0.053 | -0.169 |
| CCCCCN1CC=CC23O[C@@H]4C=CCCOC(=O)C4[C@H]2C(=O)N(CCCCCO)[C@@H]3C1=O (stereo not given in full) | 0.262 | 1.2 | -0.195 | -0.168 | -0.814 | 0.927 | 1.55 | -0.666 (inactive) | -0.432 | -0.45 |
| COc1ccccc1CN1C(=O)c2ccccc2[C@@]2(Cc3ccccc3N(CC(C)C)C2=O)[C@@H]1c1ccc(CO)cc1 | -0.211 | -0.44 | -0.0543 | 0.134 | -0.304 | -0.0503 | -0.738 | -0.0845 (inactive) | -0.595 | -0.0994 |
| O=C1c2ccccc2[C@](Cc2ccccc2I)(C(=O)NCC(F)(F)F)[C@H](c2ccc(CO)cc2)N1Cc1ccccc1Cl | -0.266 | 0.0347 | 0.0069 | 0.106 | 0.95 | 1.74 | 1.28 | -1.05 (inactive) | 0.748 | 0.0373 |
| OCCCC1=CC(c2cccs2)N(Cc2cc3c(cc2Br)OCO3)CC1 (stereo not given) | 0.235 | 0.457 | -0.124 | -0.0316 | -0.242 | 0.775 | 1.04 | -1.86 (inactive) | -0.0026 | -0.206 |
| O=C(CS)NCCCCCCNC(=O)[C@@H]1C[C@@H]2C(=O)N[C@@H](Cc3ccccc3)C(=O)N2[C@@H]1c1cccc(OCCO)c1 | 0.0549 | 0.94 | 0.0589 | 0.956 | 1.08 | 0.659 | 1.23 | 3.09 (inactive) | 0.616 | -0.0994 |
| [N-]=[N+]=NCc1ccccc1[C@@H]1OC(c2ccc(OCCCO)cc2)=N[C@]1(Cc1ccccc1)C(=O)NCC(O)CO (stereo not given in full) | 0.798 | 0.42 | 0.126 | 0.343 | -0.119 | 1.84 | 1.2 | -0.339 (inactive) | 0.421 | 0.132 |
